In PubChem BioAssay (NCATS):
Records with an inconclusive call do not appear. Where a call stands in place of a potency, no number is given. Active and inactive are the calls of the source. Calls come from the whole dose curve; as a rule, active = well fitted inhibition curve with a large enough effect; inconclusive = small, poorly fitted or top-dose-only effect; inactive = flat fitted curve, though single readings scatter.

Each molecule was assayed on CP203 (assay: qHTS profiling for inhibitors of Plasmodium falciparum proliferation (AID 504749; note: nearly all actives have a fitted effect of over 60% in size)). Conditions: P. falciparum in erythrocytes, SYBR Green DNA, 72 h; series mostly up to 28.7 µM.
Description: NIH National Institute of Allergy and Infectious Diseases [NIAID] NIH Chemical Genomics Center [NCGC] MLPCN Grant: None Assay Provider: Xinzhuan Su, NIAID NCGC Assay Overview: Plasmodium falciparum is a virulent malarial parasite that kills 1-2 million people worldwide each year. Transmitted by mosquitoes, the sporozoite form of the parasite enters the blood stream to infect hepatocytes, where they become merozoites that infect red blood cells (erythrocytes). Within erythrocytes, merozoites begin a […] cycle of growth and division, after which the parasite is released to infect new red blood cells. Gametocytes, which form within erythrocytes as well, circulate in the bloodstream and are ingested by the mosquito, thereby completing the life cycle. To profile malarial isolates for differential chemical responses and to identify inhibitors of malarial growth, an assay that measures P. falciparum growth and replication within erythrocytes was employed. This assay uses a DNA binding fluorescent dye (SYBR Green) to detect parasite DNA following cell lysis. Because mature erythrocytes lack DNA, only Plasmodium-derived DNA is detected.
NCGC Assay Protocol Summary: The SYBR Green viability assay was adapted from a method described previously (Plouffe et al., 2008). For screening 3 ul culture medium was dispensed into 1536 well black clear bottom plates (Aurora Biotechnologies) using a Multidrop Combi (Thermo Fisher Scientific Inc.), 23 nL compounds in DMSO were added by a pin tool (Kalypsys), and 5 ul of erythrocytes infected with P. falciparum (0.3% parasitemia, 2.5% hematocrit final concentration) were added. The plates were incubated at 37 C in a humidified incubator in 5% CO2 for 72 h, and 2 ul lysis buffer (20 mM Tris HCl, 10 mM EDTA, 0.16% saponin, 1.6% triton X, 10X SYBR Green I supplied as 10,000X […] by Invitrogen) was added to each well. The plates were mixed for 25 sec with gentle shaking and incubated overnight at room temperature in the dark. The following morning, fluorescence intensity at 485(14) nm excitation and 535(25) nm emission wavelengths was measured on an EnVision (Perkin Elmer) plate reader. Plate reads were normalized relative to the control inhibitor (0.29 uM artemisinin) and vehicle (DMSO) wells present on each plate and then corrected by an algorithm using vehicle-only control plates at the beginning and end of the compound plate stack.
Potency is the fitted concentration of half-maximal effect.

SMILES | Potency
O=C(O)COc1ccccc1 | inactive
C[C@]12CCC(=O)C(O)=C1CC[C@@H]1[C@H]3CCC(=O)[C@@]3(C)CC[C@@H]12 | inactive
C#CC1(O)CCC2C3CCC4=CC(=O)CCC4(C)C3CCC21C (configuration not stated) | inactive
CN1C2CCC1CC(OC(=O)c1cc(Cl)cc(Cl)c1)C2 (configuration not stated) | inactive
CCCN1CCC[C@H](c2cccc(O)c2)C1 | inactive
COC(=O)[C@@H](N)CCCN=C(N)N[N+](=O)[O-] | inactive
Cc1ccc(Cl)c(O)c1 | inactive
CC[N+]1(CCOC(=O)C(O)(c2ccccc2)c2ccccc2)CCCCC1 | inactive
COC(=O)c1cncn1C(C)c1ccccc1 (configuration not stated) | inactive
CC(=O)[O][Hg][c]1ccccc1 | 13.5 µM (active)
CC(C)NC(C)Cc1ccc(I)cc1 (configuration not stated) | inactive
NC(=O)CN1CC(O)CC1=O (configuration not stated) | inactive
CC(=O)OCC1=C(C(=O)O)N2C(=O)[C@@H](N)[C@@H]2SC1 | inactive
C=CCN1CC[C@]23CCCCC2[C@H]1Cc1ccc(O)cc13 (some centres not stated) | inactive
c1ccc(C2(c3ccccc3)CC2C2=NCCN2)cc1 (configuration not stated) | inactive
CCCCCCCCCC(CC)c1ccc(S(=O)(=O)O)cc1 (configuration not stated) | inactive
Cc1cc(O)ccc1Cl | inactive
O=C(O)C(Cl)Cl | inactive
O=[N+]([O-])c1ccc([As](=O)(O)O)cc1 | 9.53 µM (active)
NC1=NC(=O)N2CC12 (configuration not stated) | inactive
CCCCc1ccc(C(=O)O)nc1 | inactive
C1CCC(NC2CCCCC2)CC1 | inactive
